Results reported in PubChem BioAssay (NCI).
This is part of a sample that, as a whole, favours compounds with a hit. Of some 79,000 tested, about 15% had one in any assay. Unmarked numbers belong to inactive results. The source made the active and inactive calls. Cut-off read from the data, not from the text of the source: active = growth inhibition above about 70%; inactive = the rest. Where a SMILES comes first, the peptide text is derived from it. The star is where a group is joined. Bz = O=C(c1ccccc1)*; Bn = c1ccc(C*)cc1; βAla = NCCC(=O)O

Key:
[1] = NCI Yeast Anticancer Drug Screen. Data for the rad50 strain (AID 155);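 note: 0% = growth of vehicle-only cultures of the same strain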; conditions: S. cerevisiae rad50 strain growth inhibition; at 50.0 µM; active compounds read high
In short: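 Inhibition values express reduced yeast growth in compound-treated cultures relative to vehicle-treated controls.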

[2] = NCI Yeast Anticancer Drug Screen. Data for the mec2-1 strain (AID 157); conditions: S. cerevisiae mec2-1 strain, at 50.0 µM, active compounds read high
In short: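 Readout is yeast growth inhibition, normalised to vehicle-treated controls, in the mec2-1 strain exposed to compound.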

[3] = NCI Yeast Anticancer Drug Screen. Data for the sgs1 mgt1 strain (AID 161);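 note: 0% = growth of cultures given vehicle only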; conditions: S. cerevisiae sgs1 mgt1 strain, at 50.0 µM, active compounds read high
In short: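 Yeast cells carrying a defined DNA-repair defect were exposed to test compounds. Growth inhibition was measured relative to vehicle-treated controls.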

[4] = NCI Yeast Anticancer Drug Screen. Data for the cln2 rad14 strain (AID 165);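 note: 0% = growth equal to vehicle treated cultures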; conditions: S. cerevisiae cln2 rad14 strain, at 50.0 µM, active compounds read high
In short: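 Relative to vehicle controls, growth inhibition of compound-treated cln2 rad14 yeast was recorded.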

[5] = NCI Yeast Anticancer Drug Screen. Data for the bub3 strain (AID 167); conditions: S. cerevisiae bub3 mutant strain, at 50.0 µM, active compounds read high
In short: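 Steps: expose the mutant yeast strain to compound; grow alongside vehicle-treated cultures; measure growth; express inhibition against the vehicle cultures.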

[6] = NCI Yeast Anticancer Drug Screen. Data for the mlh1 rad18 strain (AID 175); conditions: S. cerevisiae mlh1 rad18 strain growth inhibition; at 50.0 µM; active compounds read high
In short: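 Test agents were incubated with a yeast strain of defined genotype (DNA damage repair defect). Inhibition of growth was derived by comparison with vehicle-exposed cultures.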

N#CC(C#N)=C(N)/C(C#N)=C\c1ccnc2ccccc12
growth inhibition [1]: -28.9%
growth inhibition [2]: -1.75%
growth inhibition [3]: -3%
growth inhibition [4]: 15.1%
growth inhibition [5]: 0.65%
growth inhibition [6]: -18.2%

CCCCCc1c2nc(c(CCCCC)c3ccc([nH]3)c(CCCCC)c3ccc([nH]3)c(CCCCC)c3nc1C=C3)C=C2
growth inhibition [1]: 0.1%
growth inhibition [2]: -11.8%
growth inhibition [3]: -10.3%
growth inhibition [4]: 23.1%
growth inhibition [5]: -10.5%
growth inhibition [6]: -15.6%

COC(=O)c1nc(N)nc(C(=O)OC)c1C(=O)c1cccs1
growth inhibition [1]: -2.55%
growth inhibition [2]: -9.05%
growth inhibition [3]: -28.9%
growth inhibition [4]: -24.8%
growth inhibition [5]: -43%
growth inhibition [6]: -20.9%

C/C(=N\N=C(/C)c1ccc(Br)s1)c1ccc(Br)s1
growth inhibition [1]: -42.5%
growth inhibition [2]: -35%
growth inhibition [3]: -23.7%
growth inhibition [4]: -18.3%
growth inhibition [5]: -12.8%
growth inhibition [6]: -28.1%

COC(=O)C(CSCc1ccccc1)NC(=O)C(CSCc1ccccc1)NC(=O)CCNC(=O)c1ccccc1 (configuration not stated) ({Bz-βAla}-Cys(Bn)-Cys(Bn)-OMe; configuration not given here)
growth inhibition [1]: 13.9%
growth inhibition [2]: -5.05%
growth inhibition [3]: 2.1%
growth inhibition [4]: 30.1%
growth inhibition [5]: -0.9%
growth inhibition [6]: 9.05%

CCOC(=O)c1c(C)c2c(n1C)CC/C(=C\N1CCN(c3ccccc3)CC1)C2=O
growth inhibition [1]: 0.6%
growth inhibition [2]: -1.55%
growth inhibition [3]: -19.5%
growth inhibition [4]: -14.8%
growth inhibition [5]: 2.25%
growth inhibition [6]: 18.3%

O=c1cc(O)n2ncnc2[nH]1
growth inhibition [1]: -4.3%
growth inhibition [2]: -23.6%
growth inhibition [3]: -21.8%
growth inhibition [4]: 3.05%
growth inhibition [5]: -12.6%
growth inhibition [6]: 9%

c1ccc(CCC2OCC(c3ccccc3)O2)cc1 (configuration not stated)
growth inhibition [1]: -21.9%
growth inhibition [2]: 18.6%
growth inhibition [3]: -3.2%
growth inhibition [4]: -35.9%
growth inhibition [5]: 58.8%
growth inhibition [6]: -2.05%

CC(C)(C)c1ccc(OS(=O)(=O)c2ccccc2)c(Cl)c1
growth inhibition [1]: -8.25%
growth inhibition [2]: -1.15%
growth inhibition [3]: -1.55%
growth inhibition [4]: -14.1%
growth inhibition [5]: 1.5%
growth inhibition [6]: 0.85%

COc1ccccc1/C=N/NS(=O)(=O)c1ccc(NC(C)=O)cc1
growth inhibition [1]: 0.85%
growth inhibition [2]: -7.05%
growth inhibition [3]: 14.1%
growth inhibition [4]: -14.7%
growth inhibition [5]: -41.3%
growth inhibition [6]: -4.2%

COC(=O)C(Nc1ccc(OC)cc1)c1ccccc1 (configuration not stated)
growth inhibition [1]: -3.85%
growth inhibition [2]: -1.35%
growth inhibition [3]: -8.6%
growth inhibition [4]: -21.6%
growth inhibition [5]: 4%
growth inhibition [6]: -13.6%

CCCCn1c(=S)[nH]c2c(=O)n(C)c(=O)n(C)c21
growth inhibition [1]: 4.95%
growth inhibition [2]: 4.3%
growth inhibition [3]: 7.55%
growth inhibition [4]: -14.4%
growth inhibition [5]: -7.35%
growth inhibition [6]: 4%

O=C(C(=O)c1cccc(C(=O)C(=O)c2ccccc2)c1)c1ccccc1
growth inhibition [1]: 5.45%
growth inhibition [2]: -10.6%
growth inhibition [3]: -15.2%
growth inhibition [4]: 17.3%
growth inhibition [5]: -29%
growth inhibition [6]: 9.5%

CC(=O)Nc1ccccc1OC(=O)c1ccccc1
growth inhibition [1]: 4.4%
growth inhibition [2]: -4.4%
growth inhibition [3]: 2.6%
growth inhibition [4]: 11.9%
growth inhibition [5]: 1.8%
growth inhibition [6]: -2.5%

Cc1ccc(S(=O)NOCc2ccccc2)cc1 (configuration not stated)
growth inhibition [1]: 3.25%
growth inhibition [2]: 16.4%
growth inhibition [3]: 5.3%
growth inhibition [4]: 11.4%
growth inhibition [5]: 11.1%
growth inhibition [6]: 51%

CCNS(=O)(=O)c1cc(C(=O)O)cc(C(=O)O)c1
growth inhibition [1]: 6.9%
growth inhibition [2]: -7.6%
growth inhibition [3]: -4.95%
growth inhibition [4]: -28.9%
growth inhibition [5]: -5.55%
growth inhibition [6]: 0.15%

Cc1cc2ccc(OC(=O)c3ccc(N=C(N)N)cc3)cc2oc1=O
growth inhibition [1]: -8.95%
growth inhibition [2]: 4.3%
growth inhibition [3]: -29.6%
growth inhibition [4]: -47.8%
growth inhibition [5]: -24.6%
growth inhibition [6]: 13.7%

Cc1c([N+](=O)[O-])cc(C(C)(C)C)c(OC(=O)Nc2cccc(Cl)c2)c1[N+](=O)[O-]
growth inhibition [1]: 60.7%
growth inhibition [2]: 74% (active)
growth inhibition [3]: 79.7% (active)
growth inhibition [4]: 23.1%
growth inhibition [5]: 39.1%
growth inhibition [6]: 72.3% (active)

CC(=O)NCC(C)(C)C
growth inhibition [1]: 2.15%
growth inhibition [2]: 10.8%
growth inhibition [3]: -12.7%
growth inhibition [4]: -16.2%
growth inhibition [5]: -32%
growth inhibition [6]: -12.8%

CCCCCCCCCCCCOP(=O)(O)OCC(N)C(=O)O (configuration not stated)
growth inhibition [1]: 10.7%
growth inhibition [2]: 9.2%
growth inhibition [3]: -11.4%
growth inhibition [4]: -39.8%
growth inhibition [5]: -18%
growth inhibition [6]: -19.3%

CCN(CC)c1ccc2c(c1)C(O)c1ccccc1-2 (configuration not stated)
growth inhibition [1]: -3.75%
growth inhibition [2]: -20.4%
growth inhibition [3]: -5.7%
growth inhibition [4]: -12.4%
growth inhibition [5]: 14.4%
growth inhibition [6]: 17.6%

Cc1nn(C(=O)CC(=O)Nc2ccccc2Cl)c(C)c1N=Nc1ccccc1F
growth inhibition [1]: -13.7%
growth inhibition [2]: 4%
growth inhibition [3]: -27.6%
growth inhibition [4]: 21.9%
growth inhibition [5]: 2.7%
growth inhibition [6]: -14.6%

N#Cc1c(/C=C/c2ccccc2)c2c([nH]c1=S)CCCCC2
growth inhibition [1]: 0.35%
growth inhibition [2]: -17.5%
growth inhibition [3]: 16.1%
growth inhibition [4]: 26.8%
growth inhibition [5]: 16.9%
growth inhibition [6]: 19.1%

CC(C)(C)C1(C#N)C(=O)N(c2ccc(Cl)cc2)C12c1ccccc1-c1ccccc12 (configuration not stated)
growth inhibition [1]: 4.55%
growth inhibition [2]: 9.55%
growth inhibition [3]: 6.45%
growth inhibition [4]: 19.2%
growth inhibition [5]: -4.5%
growth inhibition [6]: 20.4%

O=S1(=O)C2CCC(Br)C1CCC2Br (configuration not stated)
growth inhibition [1]: 9.65%
growth inhibition [2]: 13.8%
growth inhibition [3]: 7.65%
growth inhibition [4]: 14.2%
growth inhibition [5]: -2.65%
growth inhibition [6]: 10.9%

Nc1cccc(S(N)(=O)=O)c1
growth inhibition [1]: 10.4%
growth inhibition [2]: -5.65%
growth inhibition [3]: -0.85%
growth inhibition [4]: -40%
growth inhibition [5]: 12.2%
growth inhibition [6]: 1.4%

CC(C)=CCC/C(C)=C\COC=O
growth inhibition [1]: 23%
growth inhibition [2]: 12.4%
growth inhibition [3]: 18.9%
growth inhibition [4]: 6.45%
growth inhibition [5]: 13.8%
growth inhibition [6]: 50.9%

COc1ccc(Br)cc1/C=N/N=C/c1cc(Br)ccc1OC
growth inhibition [1]: -0.2%
growth inhibition [2]: -21.6%
growth inhibition [3]: 1.5%
growth inhibition [4]: 20.9%
growth inhibition [5]: 21.5%
growth inhibition [6]: 23.4%

COC(=O)CC1=CCCc2ccccc21
growth inhibition [1]: -3.95%
growth inhibition [2]: 1.55%
growth inhibition [3]: -2.85%
growth inhibition [4]: 7%
growth inhibition [5]: 0.35%
growth inhibition [6]: -22.2%

CCOC(=O)C1=NN(c2ccccc2)C(=O)/C1=C\N1C(=S)NC(=O)/C1=C\c1cccc([N+](=O)[O-])c1
growth inhibition [1]: 11.2%
growth inhibition [2]: -11.6%
growth inhibition [3]: 1.25%
growth inhibition [4]: 31.3%
growth inhibition [5]: -4.8%
growth inhibition [6]: -4.8%

CCCCCCC/C=C\C=O
growth inhibition [1]: 7.2%
growth inhibition [2]: 16.9%
growth inhibition [3]: 7.95%
growth inhibition [4]: -1.25%
growth inhibition [5]: 1%
growth inhibition [6]: 3.7%

CN(C(N)=O)C1CCCC1
growth inhibition [1]: 12%
growth inhibition [2]: -21.3%
growth inhibition [3]: -5.65%
growth inhibition [4]: 1.4%
growth inhibition [5]: 9.4%
growth inhibition [6]: 6.35%

COC1=NCc2ccccc2-c2ccccc21
growth inhibition [1]: -16.1%
growth inhibition [2]: -21.2%
growth inhibition [3]: -17.9%
growth inhibition [4]: 8.55%
growth inhibition [5]: 27.5%
growth inhibition [6]: -28.9%

CCOC(=O)c1c(-c2ccccc2)csc1NC(=O)CN1CCCCC1
growth inhibition [1]: 28.6%
growth inhibition [2]: 8.8%
growth inhibition [3]: 14.7%
growth inhibition [4]: 6.55%
growth inhibition [5]: 17.9%
growth inhibition [6]: 24.7%

CC(C)(C)c1ccc(O)c(Sc2cc(C(C)(C)C)ccc2O)c1
growth inhibition [1]: 5.8%
growth inhibition [2]: -24.9%
growth inhibition [3]: 7.95%
growth inhibition [4]: -33.4%
growth inhibition [5]: 12.6%
growth inhibition [6]: -15.2%

CC(C)CCc1c(Cl)nc(Cl)nc1Cl
growth inhibition [1]: 32.2%
growth inhibition [2]: 38.6%
growth inhibition [3]: 33.6%
growth inhibition [4]: 10.1%
growth inhibition [5]: 43.9%
growth inhibition [6]: 16.9%

COc1cc(C2c3cc4c(cc3OC(N3CCCCC3)C2C)OCO4)cc(OC)c1O (configuration not stated)
growth inhibition [1]: 1.45%
growth inhibition [2]: -14.3%
growth inhibition [3]: -14.3%
growth inhibition [4]: 6.95%
growth inhibition [5]: -18.5%
growth inhibition [6]: -9.25%
